{"source": "PubChem BioAssay AID1554", "about": "(Broad Institute, 2009)", "note": "About 520 (0.17%) of roughly 300,000 compounds were called active. The full list was thinned out, with actives kept by preference. Unmarked numbers belong to inactive results. Rule as the data show it: active = inhibition above about 50%; inconclusive = no clear call, values can overlap the other calls; inactive = below that."}
{"assay": "PubChem AID 1554", "conditions": "BJeLR (HRASV12) viability, CellTiter-Glo ATP luminescence, 48 h; active compounds read high; concentration not given here"}
{"smiles": "Cc1ccc(CSCCNC(=O)CN(c2ccc(F)cc2)S(C)(=O)=O)cc1", "inhibition": "-8.45%"}
{"smiles": "N#Cc1c(-c2cccs2)nc(SCC(=O)c2ccc(Br)cc2)[nH]c1=O", "inhibition": "-2.63%"}
{"smiles": "CC(C)CC[n+]1ccn(C2=C([O-])c3ccccc3C(=O)/C2=N\\S(=O)(=O)c2ccccc2)c1", "inhibition": "-5.54%"}
{"smiles": "CC(C)(C)SCCSC1=CC(=O)CC(c2ccccc2)C1", "note": "(stereo unspecified)", "inhibition": "7.66%"}
{"smiles": "Cc1[nH]c2ccccc2c1-c1ccc(Cl)nn1", "inhibition": "7.01%"}
{"smiles": "CC1=C/C(=N\\OS(=O)(=O)c2ccccc2)C=CC1=O", "inhibition": "91.4% (active)"}
{"smiles": "O=S(=O)(Cc1noc(-c2ccc(OC(F)(F)F)cc2)n1)c1ccc(F)cc1", "inhibition": "-11.6%"}
{"smiles": "O=C(Nc1ccc(Cl)cc1)/C(=C1\\CCCN1)[N+](=O)[O-]", "inhibition": "-2.59%"}
{"smiles": "CC(C)(C)c1cc(NC(=O)NN2CCOCC2)nn1-c1c(Cl)cc(Cl)cc1Cl", "inhibition": "-1.25%"}
{"smiles": "Cc1cccc(-n2ncc(Cl)c(Cl)c2=O)c1", "inhibition": "90.5% (active)"}
{"smiles": "CCN1C(=O)[C@@H]2[C@@H](c3ccc(-c4ccccc4)cc3)N3CCCC[C@@]3(C(=O)OC)[C@@H]2C1=O", "inhibition": "6.3%"}
{"smiles": "COc1cc(NC(=O)CSC(=S)N2CCCC2)c(OC)cc1Cl", "inhibition": "-1.51%"}
{"smiles": "Cn1cc(CNC(=O)c2ccc(OC3CCN(Cc4ccccn4)CC3)cc2)cn1", "inhibition": "2.21%"}
{"smiles": "CCCC(C(=O)NC1CCCC1)N(C(=O)Cn1nnc(-c2ccc(C)o2)n1)c1cccc(O)c1", "note": "(stereo unspecified)", "inhibition": "-0.539%"}
{"smiles": "CCN1C(=O)N[C@@H](c2ccccc2)C(C(=O)OC)=C1C", "inhibition": "2.76%"}
{"smiles": "CC12CCC(C(=O)N(CCC#N)CCC#N)(CC1=O)C2(C)C", "note": "(stereo unspecified)", "inhibition": "-15.4%"}
{"smiles": "O=C(N/N=C/c1ccc([N+](=O)[O-])o1)c1cn(-c2ccccc2)nc1-c1ccc(F)cc1", "inhibition": "-4.37%"}
{"smiles": "COc1ccc(NC(=O)C(C)N2c3cccc4cccc(c34)S2(=O)=O)c(OC)c1", "note": "(stereo unspecified)", "inhibition": "-7.67%"}
{"smiles": "NC(=O)C1CC(=O)N(c2ccc(OCC(=O)NCc3ccccc3)cc2)C1", "note": "(stereo unspecified)", "inhibition": "-5.85%"}
{"smiles": "Nc1ccc(-n2nncc2-c2ccco2)cc1", "inhibition": "11.6%"}
{"smiles": "Cc1ccc2[nH]c(=O)c(CN3CCCCC3)c(-c3ccccc3)c2c1", "inhibition": "4.95%"}
{"smiles": "CCCCCCCCCCCCn1ccc(=N)cc1", "inhibition": "87.5% (active)"}
{"smiles": "CC(NC(=O)CC1SC(N)=NC1=O)c1ccccc1", "note": "(stereo unspecified)", "inhibition": "4.16%"}
{"smiles": "Cc1ccc(CN2CCNC(=O)C2CC(=O)NCc2csc(C(C)C)n2)cc1", "note": "(stereo unspecified)", "inhibition": "-3.33%"}
{"smiles": "COc1ccc(C(CCN(Cc2ccc(OC)c(OC)c2)C(=O)CCl)c2ccccc2)cc1", "note": "(stereo unspecified)", "inhibition": "85.3% (active)"}
{"smiles": "COc1ccccc1N(C(=O)Cn1nnc2ccccc21)C(C(=O)NCc1ccco1)c1ccc(C)o1", "note": "(stereo unspecified)", "inhibition": "-3.41%"}
{"smiles": "CCCCCCCCn1c2c(c(=N)c3c1CCC3)CCCC2", "inhibition": "24.6%"}
{"smiles": "COc1ccccc1C1C2=C(COC2=O)Nc2cc3c(cc21)OCO3", "note": "(stereo unspecified)", "inhibition": "71.8% (active)"}
{"smiles": "COc1ccc2c(c1)N(C)/C(=C1/SC(=S)N(NC(C)=O)C1=O)S2", "inhibition": "1.69%"}
{"smiles": "CCOC(=O)c1cc2cc3ccccc3cc2oc1=O", "inhibition": "-11.8%"}
{"smiles": "COc1ccc2c(c1)CCNC2Cc1ccc(OC)c(O)c1", "note": "(stereo unspecified)", "inhibition": "-7.5%"}
{"smiles": "NC(=O)CC[C@@H]1NC(=O)[C@H](CO)NC(=O)c2cc([N+](=O)[O-])cc(I)c2NCC[C@@H](C(N)=O)NC1=O", "inhibition": "-1.96%"}
{"smiles": "CCc1ccc(-c2nn(-c3ccccc3)cc2CSC(=N)N)cc1", "inhibition": "103% (active)"}
{"smiles": "COC(=O)c1c(NC(=O)c2ccccc2F)sc2c1C(C(=O)OC)CC2", "note": "(stereo unspecified)", "inhibition": "-1.69%"}
{"smiles": "O=C(NC(Nc1nc2ccc([N+](=O)[O-])cc2s1)(C(F)(F)F)C(F)(F)F)c1ccccc1", "inhibition": "77.1% (active)"}
{"smiles": "CCOC(=O)C1=C(CSc2nnnn2C)N(C)C(=O)NC1c1ccccc1", "note": "(stereo unspecified)", "inhibition": "0.916%"}
{"smiles": "COc1ccc(S(=O)(=O)N2CCOC2CNC(=O)C(=O)NCc2ccc(F)cc2)cc1", "note": "(stereo unspecified)", "inhibition": "6.34%"}
{"smiles": "CC(OC(=O)CN1C(=O)C2CCCCC2C1=O)C(=O)Nc1ncc(Cl)cc1Cl", "note": "(stereo unspecified)", "inhibition": "6.26%"}
{"smiles": "CC(NC(=O)Cn1cc(C(F)(F)F)cc(Cl)c1=O)c1ccccc1", "note": "(stereo unspecified)", "inhibition": "-4.93%"}
{"smiles": "CCOC(=O)CNc1nc(Cl)nc(Nc2ccc(OC)cc2OC)n1", "inhibition": "-1.85%"}
{"smiles": "NS(=O)(=O)c1ccc(CNC(=O)c2cnccn2)cc1", "inhibition": "4.27%"}
{"smiles": "Cc1nnc(NC(=O)/C=C/c2ccco2)s1", "inhibition": "2.63%"}
{"smiles": "COc1ccccc1C(=O)NCCn1cc(SCC(=O)NCc2ccco2)c2ccccc21", "inhibition": "-1.46%"}
{"smiles": "CSc1n[nH]c(=S)n1N", "inhibition": "6.98%"}
{"smiles": "Cc1ccc(S(=O)(=O)n2cccc2CO)cc1", "inhibition": "-3.34%"}
{"smiles": "CCC(C)Sc1nc2c(cnn2-c2ccc(F)cc2)c(=O)[nH]1", "note": "(stereo unspecified)", "inhibition": "-2.29%"}
{"smiles": "CC(C)Cn1c(=O)c2ccccc2n2c(CCC(=O)NCc3ccccn3)nnc12", "inhibition": "-6.38%"}
{"smiles": "C/C(=N/NC(=O)CN1CCN(S(=O)(=O)c2ccc(Br)cc2)CC1)c1ccncc1", "inhibition": "4.03%"}
{"smiles": "CCCCCC(O)(CCN1CCCCC1)c1ccccc1", "note": "(stereo unspecified)", "inhibition": "-2.94%"}
{"smiles": "Cc1ccc(NC(=O)c2cnc(SCC(=O)NCC3CCCO3)n(C)c2=O)cc1", "note": "(stereo unspecified)", "inhibition": "1.95%"}
{"smiles": "COc1ccc(CN(C)C(=O)CC(c2ccccc2)c2ccccc2)cc1", "inhibition": "3.85%"}
{"smiles": "CCC(=C/c1sc2ccc3ccccc3c2[n+]1C)/C=C1\\Sc2ccc3ccccc3c2N1C", "inhibition": "60.9% (active)"}
{"smiles": "COCCNC(=S)N1CCN(C)CC1", "inhibition": "6.68%"}
{"smiles": "CCOc1ccc2[nH]c3nc(SCC(=O)NC4CCCC4)nnc3c2c1", "inhibition": "19.9%"}
{"smiles": "O=C(Oc1ccc(Br)cc1)c1cccnc1", "inhibition": "-11.9%"}
{"smiles": "Cc1ccc(CNC(=O)c2cccnc2Cl)cc1", "inhibition": "1.72%"}
